Assay results taken from PubChem BioAssay (NCI).
This is part of a sample that, as a whole, favours compounds with a hit. Of some 83,000 tested, about 20% had one in any assay.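 Assay: single dose, 48 h. Readout: percent growth (0 = no net growth; negative = cell death). Active: <10.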 A number with no mark means an inactive call. Active and inactive are the calls of the source.

Tests used:
Test in all cases: NCI-60 one-dose screen, 48 h (100 = growth as untreated, 0 = no growth, -100 = all killed)
Conditions in all cases: 10 µM unless noted
HCT-15 colon = system: HCT-15 colon
HT29 colon = system: HT29 colon
SNB-75 CNS = system: SNB-75 CNS
SNB-19 CNS = system: SNB-19 CNS
U251 CNS = system: U251 CNS
PC-3 prostate = system: PC-3 prostate
SK-MEL-5 melanoma = system: SK-MEL-5 melanoma
UACC-62 melanoma = system: UACC-62 melanoma
LOX IMVI melanoma = system: LOX IMVI melanoma
SK-MEL-28 melanoma = system: SK-MEL-28 melanoma
SK-MEL-2 melanoma = system: SK-MEL-2 melanoma
EKVX NSCLC = system: EKVX NSCLC
SN12C renal = system: SN12C renal
UO-31 renal = system: UO-31 renal
TK-10 renal = system: TK-10 renal
ACHN renal = system: ACHN renal
CAKI-1 renal = system: CAKI-1 renal
A498 renal = system: A498 renal
MOLT-4 leukemia = system: MOLT-4 leukemia
CCRF-CEM leukemia = system: CCRF-CEM leukemia

Structure (SMILES)	growth (HCT-15 colon)	growth (HT29 colon)	growth (SNB-75 CNS)	growth (SNB-19 CNS)	growth (U251 CNS)	growth (PC-3 prostate)	growth (SK-MEL-5 melanoma)	growth (UACC-62 melanoma)	growth (LOX IMVI melanoma)	growth (SK-MEL-28 melanoma)	growth (SK-MEL-2 melanoma)	growth (EKVX NSCLC)	growth (SN12C renal)	growth (UO-31 renal)	growth (TK-10 renal)	growth (ACHN renal)	growth (CAKI-1 renal)	growth (A498 renal)	growth (MOLT-4 leukemia)	growth (CCRF-CEM leukemia)
COc1ccc(Nn2c(SCC(=O)Nc3nc(-c4ccc(Cl)cc4)cs3)nc(C)c2C)cc1	59.8%	30.1%	45.8%	79.2%	43.5%	35.7%	-21.5% (active)	49.5%	38.9%	86.8%	90.5%	41.9%	67.2%	39.4%	68.5%	52%	34.4%	69.5%	36.1%	
CC[N+](CC)(CCCC(C)[N+]1(Cc2ccccc2)C(C)=CC=C1C)Cc1ccccc1 (centres undefined)	98.5%	44.1%	87.6%	92.6%	106%	73.3%	68.7%	73%	90.7%	78.8%	102%	78.1%	85.1%	91.2%	93.8%	100%	101%	87.5%	84%	74.1%
NC(=O)c1cccc(-c2cc(C(N)=O)ccc2Cl)c1	33.8%	8.86% (active)	-19.6% (active)	41.6%	19.1%	29.6%	14.9%	35.7%	42.1%	58.8%	34.5%	35.7%	50%	45.7%	51.2%	36.3%	31.8%	-5.64% (active)	26.9%	7.74% (active)
O=C(N/N=C/c1ccncc1)c1ccccc1Nc1cccc(C(F)(F)F)c1	74.2%	99.3%	75.8%	72.2%	86.9%	75.8%	76%	81%	70.5%	94.9%	99.3%	91.7%	90.8%	60.9%	102%	90.5%	117%	71.9%	72.2%	
CCN1C(=O)N(CC)C2NC(SC)=NC21 (centres undefined)	103%	108%	86%	97.8%	101%	99.5%	104%	96.2%	93.1%	97.8%	111%	97.6%	95.9%	89.7%	115%	99.8%	87.9%	90.2%	102%	
CC(C)Cc1ccc(C(C)C(=O)NCc2ccc(Cn3c(=O)sn(-c4ccc(Cl)cc4)c3=O)cc2)cc1 (centres undefined)	83.2%	75.6%	79.4%	83.9%	65.5%	82.8%	94.1%	66.4%	76.1%	77%	107%	82.6%	84.1%	65.4%	74.2%	56.5%	74.7%	95%	85.7%	96.2%
CC(C)[N+](C)(CCOC(COc1ccccc1)COc1ccccc1)C(C)C	100%	73.4%	70.9%	86.2%	83.8%	73.2%	86.8%	78.6%	95.5%	96.6%	87.1%	79.1%	64.8%	88.8%	94.1%	105%	105%	60%	98.2%	87.7%
c1ccc(C2CC(c3cccc(Nc4ccncc4)c3)=NN2c2ccccc2)cc1 (centres undefined)	-15.7% (active)	1.62% (active)	77.3%	89.1%	25.6%	54.5%	75.3%	96.8%	43.7%	-56.2% (active)	103%	91.4%	77.9%	70.3%	98.9%	90.1%	61.8%	83.2%	18%	56.9%
CCNC(=O)c1[nH]cc(-c2ccc(OC)cc2)c1-c1cc(OC)cc(OC)c1	68.6%	94.6%	67%	84%	98%	84.2%	61.1%	48.2%	83.4%	87.9%	98.6%	89.8%	85.4%	77.4%	115%	67.3%	59.9%	91.1%	94.5%	
O=[N+]([O-])c1cccc(-c2nc(-c3ccc(Cl)cc3Cl)cn2-c2ccccc2)c1	-6.56% (active)	-67.8% (active)	-56.7% (active)	53.7%	-60.5% (active)	-47.7% (active)	71.4%	31.3%	3.46% (active)	-16.4% (active)	52.4%	-8.4% (active)	11.5%	2.03% (active)	29.3%	-52.1% (active)	-68.8% (active)	-33.2% (active)	45.4%	95.5%
COc1cc(/C=N/NC(=O)c2ccccc2Nc2cccc(C(F)(F)F)c2)ccc1O	86.1%	113%	107%	84.2%	87.8%	80.9%	58.8%	78.7%	76.3%	104%	136%	79.5%	96.5%	74.8%	126%	103%	116%	76.9%	-76.2% (active)	-41.6% (active)
COc1ccc(Cc2nc3cc(OC)c(OC)cc3c(=O)[nH]2)cc1	29.8%	62.9%	107%	81.7%	77.8%	86.4%	90.8%	77.6%	61%	79.3%	105%	105%	67.9%	69.6%	237%	72.2%	95.7%	122%	80.7%	
O=C1NC(=O)C(=Cc2cn(Cc3ccccn3)c3ccccc23)C(=O)N1	102%	111%	89.2%	99.7%	97.2%	94.2%	98.3%	85.7%	96.7%	114%	102%	98%	102%	75.5%	59.8%	104%	13.9%	-90.4% (active)	100%	95.8%
CN1CCN(c2cnc(C(=O)Nc3cc(F)cc4cccnc34)cn2)CC1	30.8%	42.6%	95.2%	87.4%	79.9%	21.4%	89.2%	95.3%	59.6%	67.8%	94.8%	45.5%	62.2%	43%	69.3%	26.5%	57.3%	75.7%	23.5%	35.6%
C=C(C)[C@H]1CC/C(C)=C/CC[C@]2(C)O[C@H]2CC/C(COC(=O)[C@@H](OC(C)=O)[C@H](NC(=O)c2ccccc2)c2ccccc2)=C\[C@@H]1O	105%	102%	72.6%	81.8%	99.2%	90.1%	78.8%	59.3%	93.1%	104%	119%	84.7%	93.8%	79.4%	99.7%	116%	89.6%	92.8%	98.2%	
c1cnc2nc3c(cc2c1)oc1ccccc13	101%	105%	76.6%	92%	97%	104%	91.2%	87.1%	97.7%	111%	101%	102%	94.8%	68.3%	107%	93.3%	80%	69.3%	92.8%	90.9%
